Data from PubChem BioAssay (NCI).
Compounds without any hit were thinned out: in the full panel of roughly 79,000, 15% have a hit. A number with no mark means an inactive call. Cut-off read from the data, not from the text of the source: active = growth inhibition above about 70%; inactive = the rest.

Assay: NCI Yeast Anticancer Drug Screen. Data for the rad52 strain (AID 147);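 note: 0% = growth of vehicle-treated control cultures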
Settings: S. cerevisiae rad52 mutant growth inhibition; at 3.7 µM; stronger effect = higher value
Method in brief: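 Compounds are applied to a genetically defined yeast strain lacking normal DNA damage repair, and inhibition of growth is expressed relative to cultures given vehicle only.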

| Structure (SMILES) | growth inhibition [%] |
| --- | --- |
| O=CC=C(c1ccccc1)c1ccccc1 | 0 |
| FC(F)(F)c1nc2nc(Cl)c(Cl)nc2n1CCCN1CCOCC1 | 11 |
| BrCC[P+](c1ccccc1)(c1ccccc1)c1ccccc1 | -45 |
| N#CSc1ccc(S(N)(=O)=O)cc1 | -48 |
| O=[N+]([O-])c1ccc2nc3ccccc3cc2c1 | 13 |
| O=C(NC(Nc1ccc(F)c(Cl)c1)(C(F)(F)F)C(F)(F)F)C(C(F)(F)F)C(F)(F)F | 12 |
| O=C(/C=C\c1ccc(Cl)cc1Cl)c1cccs1 | -3 |
| O=C(NCCCCNCCCNC(=O)c1cc(-c2ccccc2)nc2ccccc12)c1cc(-c2ccccc2)nc2ccccc12 | -1 |
| NC(=NCc1ccccc1)N/N=C\c1ccnc2ccccc12 | -3 |
| CCCCN(CCCC)CCSc1ccc(Cl)cc1 | -13 |
| COc1cc(C2C3=C(COC3=O)Oc3cc4c(cc32)OCO4)ccc1O (configuration not stated) | 2 |
| C#CCCCc1ccccc1 | -68 |
| CCc1ccc(NS(=O)(=O)c2ccccc2)c([N+](=O)[O-])c1 | 2 |
| COc1ccc(C2c3cc4c(cc3OC(C)(O)C2C)OCO4)c(OC)c1 (configuration not stated) | 1 |
| COC(=O)c1ccc(CCC2=CC(=O)C(Br)=CC2=O)cc1 | 35 |
| NNC(=O)CCc1ccc2ccc3ccccc3c2c1 | -3 |
| Cn1c2ccccc2c(=O)c2cc(NC(=O)CCCCC(=O)Nc3ccc4c(c3)c(=O)c3ccccc3n4C)ccc21 | 6 |
